# Bioassay records (PubChem BioAssay)
# ADAM10 inh – inhibits human ADAM10; inhibition, % at 7 µM; hit rate 0.62% among 370,000; recombinant ADAM10, EDANS/DABCYL FRET peptide cleavage, 3 h; AID 720582;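 active = inhibition above a per-campaign cutoff equal to the mean of compounds falling between control-based bounds plus 3 SD, cut at about 20% in these data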;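 note: 0% = DMSO wells while the 100% control is not disclosed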
# NPR2 activator – GC-B (human) receptor activation; P20594; hit rate 0.11% among 370,000; HEK293-GC-B cells, CNP EC30, cGMP TR-FRET; 0% at EC30 CNP, 100% saturating CNP; activation, % at 10 µM;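 active = activation at 10 µM reaching about 35% in either raw or pattern-adjusted values, limit read from the data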
# ADAM17 inh – ADAM17 inhibition, QFRET primary screen | P78536 | inhibition, % at 6.95 µM | hit rate 0.83% among 370,000 | AID 720648 | recombinant ADAM17, EDANS/DABCYL FRET peptide cleavage;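 active = inhibition above the mean of compounds lying between control limits plus 3 SD, set per campaign, cut at about 8.5% in these data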;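 note: 0% = DMSO-only wells as the low control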
# Target sequence (P78536 215-824 limits assumed): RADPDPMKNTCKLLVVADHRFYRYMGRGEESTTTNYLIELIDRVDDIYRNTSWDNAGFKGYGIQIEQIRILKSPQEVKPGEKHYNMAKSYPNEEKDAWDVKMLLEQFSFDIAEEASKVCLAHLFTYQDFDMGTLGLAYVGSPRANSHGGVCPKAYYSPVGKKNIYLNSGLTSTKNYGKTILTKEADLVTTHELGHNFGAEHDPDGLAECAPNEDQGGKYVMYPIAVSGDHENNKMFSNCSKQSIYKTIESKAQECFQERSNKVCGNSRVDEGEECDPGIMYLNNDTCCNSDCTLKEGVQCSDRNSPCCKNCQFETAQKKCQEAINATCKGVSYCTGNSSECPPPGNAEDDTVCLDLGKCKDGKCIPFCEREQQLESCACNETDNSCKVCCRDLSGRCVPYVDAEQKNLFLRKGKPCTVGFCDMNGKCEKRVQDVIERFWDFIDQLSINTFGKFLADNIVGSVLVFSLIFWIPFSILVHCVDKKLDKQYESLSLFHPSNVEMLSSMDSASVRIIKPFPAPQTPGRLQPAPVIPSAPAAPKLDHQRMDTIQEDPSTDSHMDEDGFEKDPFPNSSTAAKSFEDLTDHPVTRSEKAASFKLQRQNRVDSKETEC
# NPR1 activator – GC-A (human) enzyme activation; P16066; HEK293 GC-A cells, cGMP TR-FRET, EC30 ANP; 0% at EC30 ANP, 100% saturating ANP; hit rate 0.14% among 370,000; activation, % at 10 µM; AID 1671463; in the data active = activation above about 40%
# ADAM10 confirm – confirmation of inhibitors of human ADAM10; shares compounds with ADAM10 inh; ADAM10 QFRET peptide cleavage, EDANS fluorescence; inhibition, % at 6.95 µM; hit rate 1% among 2,100; AID 743208;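 active = inhibition above about 20% chosen separately for each screening run, limit read from the data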;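 note: 0% = DMSO wells and 100% = marimastat wells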
# ADAM17 ctr – ADAM17 inhibition, counter-screen for ADAM10 exosite hits. inhibition, % at 6.95 µM. ADAM17 QFRET peptide cleavage, EDANS fluorescence. hit rate 0.5% among 2,100. shares compounds with ADAM10 inh;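 active = mean triplicate inhibition above the solvent-only control wells' mean plus 3 SD, cut at about 12% in these data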;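 note: 0% = DMSO wells and 100% = marimastat wells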
# ADAM10 counter – inhibits human ADAM10 in ADAM17 exosite counter-screen; inhibition, % at 6.95 µM; hit rate 47% among 2,900; recombinant ADAM10, EDANS/DABCYL FRET peptide cleavage, 3 h; AID 743256; shares compounds with ADAM17 inh;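 active = mean inhibition over the triplicate runs exceeds the activity threshold set in the earlier primary screen, cut at about 20% in these data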;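 note: 0% = DMSO wells and 100% = marimastat wells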
# ADAM17 confirm – confirmation of inhibitors of human ADAM17 | shares compounds with ADAM17 inh | recombinant ADAM17, EDANS/DABCYL QFRET peptide cleavage | inhibition, % at 6.95 µM | hit rate 65% among 2,900 | AID 743257;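 active = mean inhibition across replicates above the hit cutoff set in the primary screen, cut at about 8.5% in these data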;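 note: 0% = DMSO wells and 100% = marimastat wells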
# * marks the source's active call; other numbers are inactive results; . = no result given. Rows were chosen to be rich in hits. Some 1.3% of all compounds tested hit in one or more screens of this group.
SMILES,ADAM10 inh,NPR2 activator,ADAM17 inh,NPR1 activator,ADAM10 confirm,ADAM17 ctr,ADAM10 counter,ADAM17 confirm
CC(=O)Nc1cccc(NC(=O)C(C)N2c3cccc4cccc(c34)S2(=O)=O)c1 (centres undefined),-83,4,-37,-5,.,.,.,.
CCOC(=O)C1=NS(=O)(=O)NC(C)=C1,-57,-1,-13,5,.,.,.,.
COc1ccc([C@H]2C[C@@H](O)[C@H](n3cc(C4CC4)nn3)CN2Cc2cccs2)cc1,3,-2,7,-3,.,.,.,.
CC1(C(=O)NS(=O)(=O)c2cccc(Cl)c2)CCN1C(=O)Cc1ccc(Cl)cc1Cl (centres undefined),7,4,1,2,.,.,.,.
COc1ccc(/C(O)=C2/C(=O)C(=O)N(c3ccccn3)C2c2ccc(C(C)C)cc2)cc1 (centres undefined),-1,-2,6,3,.,.,.,.
COc1ccc(CN([C@H](CO)CC(C)C)S(=O)(=O)N(Cc2ccccc2)[C@H](CO)CC(C)C)cc1,43*,-17,23*,-11,13,4,63*,35*
COc1cc(/C=C2\SC(=S)N(Nc3ncc(C(F)(F)F)cc3Cl)C2=O)ccc1O,34*,-9,12*,-10,4,1,35*,19*
COc1ccc(C(C)(C)C)cc1NC(=O)Nc1ccc2c(c1)OCO2,24*,-1,10*,2,5,2,41*,24*
COc1cccc(Oc2cn[nH]c2-c2ccc(OC)cc2O)c1,19,-2,7,0,.,.,.,.
O=C(CNc1cccc(Br)c1)Nc1ccc(S(=O)(=O)N2CCCCC2)cc1,27*,1,16*,1,8,3,32*,21*
O=C(CSC1CC(=O)N(c2ccc(C(=O)O)cc2)C1=O)Nc1ccc(Cl)cc1 (centres undefined),3,0,2,5,.,.,.,.
Cc1cccc(NS(=O)(=O)c2ccc(C3CCCCC3)cc2)c1,32*,7,16*,-4,10,4,24*,15*
CC(C)(C)[C@@H]1COC(=O)[C@@H](Cc2ccc(F)cc2)CC/C=C\C[C@@H](CC(=O)N(CCO)Cc2ccccc2)C(=O)N1,2,2,-4,1,.,.,.,.
Cc1ccc(C2C(C#N)=C(N)Oc3cc(N)ccc32)cc1 (centres undefined),-9,4,-11,25,.,.,.,.
COc1cc(C(O)c2nc(-c3cccc(F)c3)cs2)ccc1F (centres undefined),1,-1,1,3,.,.,.,.
O=C(NC(NC(=S)Nc1cccc(Cl)c1)C(Cl)(Cl)Cl)OCc1ccccc1 (centres undefined),28*,7,10*,1,11,4,35*,20*
O=C1C=C(/C=C/C2C=CC=CC2)C[C@@H](c2ccc(Cl)cc2)C1 (some centres undefined),27*,-5,13*,0,6,1,-3,6
COc1ccccc1-c1cnc2c(c1)C(=O)N([C@@H](C)CO)C[C@H](C)[C@H](CN(C)C)O2,2,-1,4,1,.,.,.,.
O=C1CCC[C@H]2C[C@H](NCc3cccc(I)c3)CC[C@]23CCCN13,-7,-5,-5,-2,.,.,.,.
COc1ccc(CNC(=O)C[C@@H]2C[C@H]3c4cc(NC(=O)C5CCC5)ccc4O[C@H]3[C@@H](CO)O2)cc1,-11,6,-5,-1,.,.,.,.
C[C@H](NC(=O)c1nc[nH]c1C(=O)NC(c1ccccc1)c1ccccc1)C(=O)OC(C)(C)C,24*,5,14*,-1,3,2,43*,24*
COc1ccc(C(=O)OCC(=O)NCc2ccco2)cc1S(=O)(=O)N1CCN(c2cccc(Cl)c2)CC1,29*,-1,17*,-5,9,2,28*,18*
Cc1ccc(S(=O)(=O)N(C)c2ccc(OCC(=O)Nc3nc4ccccc4s3)cc2)cc1,29*,-5,18*,-2,10,3,23*,16*
Cc1ccc(C(=O)Nc2ccccc2-c2ccccc2)cc1S(=O)(=O)Nc1cccc(C)c1C,29*,1,12*,-5,17,5,40*,19*
Cc1ccc(/C(N)=N/OC(=O)N2CCOCC2)cc1,-2,4,-3,0,.,.,.,.
SMILES,ADAM10 inh,NPR2 activator,ADAM17 inh,NPR1 activator,ADAM10 confirm,ADAM17 ctr,ADAM10 counter,ADAM17 confirm
COc1cc(C(O)c2nc(-c3cccc(C(C)C)c3)cs2)ccc1F (centres undefined),20*,-3,11*,-1,6,2,24*,13*
CCOc1ccc(-c2[nH]ncc2Oc2cccc(OC)c2)c(O)c1,24*,7,11*,4,7,3,35*,20*
COC(=O)c1[nH]c2cc(OC)ccc2c1NC(=O)c1c(F)cccc1F,11,-1,-3,-4,.,.,.,.
C/C(=N\N=C(/N)SC1CC(=O)N(c2ccccc2)C1=O)c1cccs1 (centres undefined),22*,-9,8.6*,-7,2,0,15,12*
CC(C)(C)OC(=O)CNC(=O)c1[nH]cnc1C(=O)NC(c1ccccc1)c1ccccc1,27*,8,16*,4,5,2,24*,14*
COc1ccc(-c2c(-c3ccc4c(c3)OCO4)c3ccccc3n2C)cc1,-76,-8,-21,-2,.,.,.,.
C=CCC[C@@H](Cc1ccc(F)cc1)C(=O)OC[C@@H](NC(=O)[C@@H](CC=C)CC(=O)N(CCO)Cc1ccccc1)c1ccccc1,47*,-7,26*,-7,7,3,44*,22*
COc1cccc(C(O)c2nc(-c3ccc(F)cc3OC)cs2)c1 (centres undefined),30*,-8,11*,1,3,1,11,8.8*
Cc1ccc(S(=O)(=O)N2O[C@@H](c3ccccc3)C[C@H]2CON2C(C)(C)CCCC2(C)C)cc1,4,-4,3,1,.,.,.,.
O=C1c2ccccc2C(=O)N1CCCCN(C(=O)c1cccc([N+](=O)[O-])c1)c1ccc(Cl)cc1,26*,-5,10*,-7,5,2,30*,14*
COc1ccc(NC(=O)c2cc(-c3ccccc3Cl)on2)cc1,1,-3,-4,11,.,.,.,.
COc1cc(O)c(C(CCN2CCN(c3ccccc3)CC2)c2ccc3c(c2)OCO3)c(OC)c1 (centres undefined),24*,-13,12*,-6,9,3,9,6
